Targets with a hit are over-represented here; the source holds about 7,900 in all. About 0.6% of all pairs of compound and target were hits.
Legend:
Test in all cases: log2 fold change, soluble protein after heating vs DMSO (PISA); higher = thermal stabilisation; K562 cells, 10 uM, 30 min; active = over 0.2 and 3.5 SD of the protein, either way, in both replicates (recomputed)
bafetinib = compound: Cc1ccc(NC(=O)c2ccc(CN3CC[C@H](N(C)C)C3)c(C(F)(F)F)c2)cc1Nc1nccc(-c2cncnc2)n1 [bafetinib]
How it was run: (§1)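 Thermal stability values are relative to control samples and come from duplicates. They are expressed as log2 fold changes. For measurement, K562 cells (2×10^6 cells/mL) received 10 μM compound for 30 min, and aliquots were heated for 3 min over 48°C-58°C, pooled, and extracted at 4°C in PBS with 0.5% NP-40. Soluble protein, the supernatant after 21,000xg for 90 min, was quantified by TMTpro 16plex LC-MS/MS with equalised channel sums.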

[1] = compound: Cc1cccc(CC(=O)N2CCc3c2ccc(-c2cn(C)c4ncnc(N)c24)c3F)n1
How it was run: as §1

nilotinib = compound: Cc1cn(-c2cc(NC(=O)c3ccc(C)c(Nc4nccc(-c5cccnc5)n4)c3)cc(C(F)(F)F)c2)cn1 [nilotinib]
How it was run: as §1

[2] = compound: Cc1nc(Nc2n[nH]c3c2CN(C(=O)N[C@H](CN(C)C)c2ccccc2)C3(C)C)c2sccc2n1
How it was run: as §1

dasatinib = compound: Cc1nc(Nc2ncc(C(=O)Nc3c(C)cccc3Cl)s2)cc(N2CCN(CCO)CC2)n1 [dasatinib]
How it was run: as §1

[3] = compound: Cc1ncc(-c2ccnc(Nc3ccc(S(C)(=O)=O)cc3)n2)n1C(C)C
How it was run: as §1

[4] = compound: Cn1cc(-c2ccc3c(c2)CCN3C(=O)Cc2cccc(C(F)(F)F)c2)c2c(N)ncnc21
How it was run: as §1

[5] = compound: Cn1cc(-c2ccc3nnc(C(F)(F)c4ccc5ncccc5c4)n3n2)cn1
How it was run: as §1

tipifarnib = compound: Cn1cncc1[C@@](N)(c1ccc(Cl)cc1)c1ccc2c(c1)c(-c1cccc(Cl)c1)cc(=O)n2C [tipifarnib]
How it was run: as §1

mubritinib = compound: FC(F)(F)c1ccc(/C=C/c2nc(COc3ccc(CCCCn4ccnn4)cc3)co2)cc1 [mubritinib]
How it was run: as §1

[6] = compound: NC(=O)Nc1cc(-c2cccc(F)c2)sc1C(=O)N[C@H]1CCCNC1
How it was run: as §1

[7] = compound: NC(=O)c1cnc(N[C@@H]2CCCC[C@@H]2N)nc1Nc1cccc(-n2nccn2)c1
How it was run: as §1

[8] = compound: NC1(c2ccc(-c3nc4ccn5c(=O)[nH]nc5c4cc3-c3ccccc3)cc2)CCC1
How it was run: as §1

[9] = compound: NCC(=O)Nc1ccc(-n2nc(C(F)(F)F)cc2-c2ccc3c(ccc4ccccc43)c2)cc1
How it was run: as §1

entinostat = compound: Nc1ccccc1NC(=O)c1ccc(CNC(=O)OCc2cccnc2)cc1 [entinostat]
How it was run: as §1

vorinostat = compound: O=C(CCCCCCC(=O)Nc1ccccc1)NO [vorinostat]
How it was run: as §1

citarinostat = compound: O=C(CCCCCCNC(=O)c1cnc(N(c2ccccc2)c2ccccc2Cl)nc1)NO [citarinostat]
How it was run: as §1

silmitasertib = compound: O=C(O)c1ccc2c(c1)nc(Nc1cccc(Cl)c1)c1ccncc12 [silmitasertib]
How it was run: as §1

[10] = compound: O=C1NC(=O)C(c2cnc3ccccn23)=C1c1cn2c3c(cc(F)cc13)CN(C(=O)N1CCCCC1)CC2
How it was run: as §1

[11] = compound: c1cc(OCCN2CCCCC2)cc(-c2n[nH]c3ccc(-c4nnc[nH]4)cc23)c1
How it was run: as §1

Measured: log2 fold change

CD53 (UniProt P19397)
Sequence of UniProt P19397 (P19397 whole entry, looked up): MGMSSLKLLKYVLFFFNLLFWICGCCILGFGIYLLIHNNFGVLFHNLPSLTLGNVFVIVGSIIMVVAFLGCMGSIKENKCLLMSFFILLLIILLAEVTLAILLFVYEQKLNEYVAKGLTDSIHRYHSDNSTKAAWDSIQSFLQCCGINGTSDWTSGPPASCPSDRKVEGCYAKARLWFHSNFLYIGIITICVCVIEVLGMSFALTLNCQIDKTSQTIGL
active: [1] -0.418
inactive: bafetinib 0.091 | nilotinib 0.069 | [2] 0.002 | dasatinib 0.078 | [3] -0.003 | [4] 0.145 | [5] 0.125 | tipifarnib 0.057 | mubritinib 0.081 | [6] -0.15 | [7] 0.196 | [8] 0.133 | [9] 0.014 | entinostat -0.044 | vorinostat -0.219 | citarinostat 0.013 | silmitasertib -0.046 | [10] -0.037 | [11] -0.12

CS (UniProt O75390)
Sequence of UniProt O75390 (O75390 whole entry, looked up): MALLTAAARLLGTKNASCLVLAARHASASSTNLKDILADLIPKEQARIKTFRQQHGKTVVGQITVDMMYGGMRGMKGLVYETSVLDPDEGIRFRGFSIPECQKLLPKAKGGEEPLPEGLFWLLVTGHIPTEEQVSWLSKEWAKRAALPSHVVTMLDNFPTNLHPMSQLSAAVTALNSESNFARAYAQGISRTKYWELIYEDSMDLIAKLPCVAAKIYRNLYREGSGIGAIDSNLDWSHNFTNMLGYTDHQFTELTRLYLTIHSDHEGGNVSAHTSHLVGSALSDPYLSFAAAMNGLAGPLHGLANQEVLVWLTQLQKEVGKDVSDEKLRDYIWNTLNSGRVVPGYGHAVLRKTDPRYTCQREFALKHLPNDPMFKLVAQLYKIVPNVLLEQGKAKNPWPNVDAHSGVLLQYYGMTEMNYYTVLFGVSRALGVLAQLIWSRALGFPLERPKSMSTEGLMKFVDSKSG
inactive: bafetinib 0.013 | [1] -0.061 | nilotinib 0.011 | [2] -0.051 | dasatinib -0.131 | [3] -0.097 | [4] 0.075 | [5] 0.083 | tipifarnib -0.033 | mubritinib 0.015 | [6] -0.024 | [7] -0.087 | [8] -0.187 | [9] 0.007 | entinostat 0.001 | vorinostat 0.064 | citarinostat 0.012 | silmitasertib -0.039 | [10] 0.003 | [11] -0.068

CDK6 (UniProt Q00534)
inactive: bafetinib -0.017 | [1] -0.002 | nilotinib -0.021 | [2] -0.079 | dasatinib -0.01 | [3] 0.081 | [4] -0.019 | [5] -0.033 | tipifarnib -0.043 | mubritinib 0.012 | [6] -0.004 | [7] -0.082 | [8] -0.017 | [9] -0.003 | entinostat 0.009 | vorinostat 0.005 | citarinostat -0.006 | silmitasertib 0.131 | [10] 0.146 | [11] 0.017

CRLF3 (UniProt Q8IUI8)
Sequence of UniProt Q8IUI8 (Q8IUI8 whole entry, looked up): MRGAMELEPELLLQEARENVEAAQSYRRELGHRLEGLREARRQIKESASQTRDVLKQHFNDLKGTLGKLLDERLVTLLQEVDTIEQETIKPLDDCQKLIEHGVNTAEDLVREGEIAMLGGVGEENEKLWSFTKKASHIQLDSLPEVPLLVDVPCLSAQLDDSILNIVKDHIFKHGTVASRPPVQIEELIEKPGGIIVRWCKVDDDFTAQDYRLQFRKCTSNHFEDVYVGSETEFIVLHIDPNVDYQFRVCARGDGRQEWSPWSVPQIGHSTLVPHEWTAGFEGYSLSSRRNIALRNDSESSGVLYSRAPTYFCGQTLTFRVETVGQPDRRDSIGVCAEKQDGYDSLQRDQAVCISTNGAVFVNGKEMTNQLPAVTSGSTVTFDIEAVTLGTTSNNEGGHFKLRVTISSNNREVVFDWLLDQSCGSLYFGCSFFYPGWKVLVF
inactive: bafetinib -0.032 | [1] -0.045 | nilotinib -0.043 | [2] -0.117 | dasatinib -0.145 | [3] 0.011 | [4] 0.025 | [5] 0.024 | tipifarnib -0.018 | mubritinib 0.032 | [6] 0.016 | [7] -0.233 | [8] -0.165 | [9] -0.105 | entinostat 0.025 | vorinostat -0.023 | citarinostat 0.047 | silmitasertib 0.104 | [10] -0.003 | [11] -0.057

CERT isoform 3 (UniProt Q9Y5P4)
active: [2] -0.397 | [6] -0.323 | [11] -0.418
inactive: bafetinib 0.032 | [1] -0.08 | nilotinib 0.193 | dasatinib 0.019 | [3] -0.11 | [4] 0.109 | [5] 0.021 | tipifarnib 0.111 | mubritinib 0.117 | [7] -0.103 | [8] -0.101 | [9] -0.045 | entinostat -0.008 | vorinostat -0.025 | citarinostat 0.065 | silmitasertib 0.034 | [10] 0

COCH (UniProt O43405)
inactive: bafetinib 0.076 | [1] -0.17 | nilotinib 0.2 | [2] -0.288 | dasatinib 0.179 | [3] -0.262 | [4] -0.069 | [5] -0.005 | tipifarnib 0.07 | mubritinib -0.062 | [6] 0.024 | [7] -0.014 | [8] 0.035 | [9] 0.13 | entinostat 0.123 | vorinostat -0.122 | citarinostat -0.084 | silmitasertib 0.072 | [10] 0.055 | [11] -0.149

C4A (UniProt P0C0L4)
inactive: bafetinib -0.316 | [1] -0.018 | nilotinib 0.027 | [2] 0.136 | dasatinib -0.044 | [3] 0.217 | [4] 0.163 | [5] 0.052 | tipifarnib -0.087 | mubritinib -0.193 | [6] -0.024 | [7] -0.016 | [8] -0.129 | [9] 0 | entinostat 0.021 | vorinostat 0.265 | citarinostat -0.071 | silmitasertib 0.059 | [10] 0.038 | [11] 0.146

CKB (UniProt P12277)
inactive: bafetinib 0.02 | [1] 0.02 | nilotinib 0.051 | [2] 0.037 | dasatinib -0.142 | [3] -0.008 | [4] 0.081 | [5] 0.01 | tipifarnib -0.057 | mubritinib 0.062 | [6] -0.035 | [7] -0.02 | [8] -0.117 | [9] -0.033 | entinostat -0.001 | vorinostat -0.023 | citarinostat -0.046 | silmitasertib -0.117 | [10] -0.04 | [11] -0.018

CLCN3 isoform 2 (UniProt P51790)
inactive: bafetinib -0.044 | [1] 0.076 | nilotinib -0.016 | [2] 0.034 | dasatinib 0.027 | [3] 0.017 | [4] 0.017 | [5] 0.027 | tipifarnib 0.004 | mubritinib -0.004 | [6] 0.013 | [7] 0.014 | [8] -0.17 | [9] 0.024 | entinostat 0.019 | vorinostat 0.037 | citarinostat -0.002 | silmitasertib -0.015 | [10] -0.002 | [11] 0.283

CDK13 (UniProt Q14004)
Sequence of UniProt Q14004 (Q14004 whole entry, looked up): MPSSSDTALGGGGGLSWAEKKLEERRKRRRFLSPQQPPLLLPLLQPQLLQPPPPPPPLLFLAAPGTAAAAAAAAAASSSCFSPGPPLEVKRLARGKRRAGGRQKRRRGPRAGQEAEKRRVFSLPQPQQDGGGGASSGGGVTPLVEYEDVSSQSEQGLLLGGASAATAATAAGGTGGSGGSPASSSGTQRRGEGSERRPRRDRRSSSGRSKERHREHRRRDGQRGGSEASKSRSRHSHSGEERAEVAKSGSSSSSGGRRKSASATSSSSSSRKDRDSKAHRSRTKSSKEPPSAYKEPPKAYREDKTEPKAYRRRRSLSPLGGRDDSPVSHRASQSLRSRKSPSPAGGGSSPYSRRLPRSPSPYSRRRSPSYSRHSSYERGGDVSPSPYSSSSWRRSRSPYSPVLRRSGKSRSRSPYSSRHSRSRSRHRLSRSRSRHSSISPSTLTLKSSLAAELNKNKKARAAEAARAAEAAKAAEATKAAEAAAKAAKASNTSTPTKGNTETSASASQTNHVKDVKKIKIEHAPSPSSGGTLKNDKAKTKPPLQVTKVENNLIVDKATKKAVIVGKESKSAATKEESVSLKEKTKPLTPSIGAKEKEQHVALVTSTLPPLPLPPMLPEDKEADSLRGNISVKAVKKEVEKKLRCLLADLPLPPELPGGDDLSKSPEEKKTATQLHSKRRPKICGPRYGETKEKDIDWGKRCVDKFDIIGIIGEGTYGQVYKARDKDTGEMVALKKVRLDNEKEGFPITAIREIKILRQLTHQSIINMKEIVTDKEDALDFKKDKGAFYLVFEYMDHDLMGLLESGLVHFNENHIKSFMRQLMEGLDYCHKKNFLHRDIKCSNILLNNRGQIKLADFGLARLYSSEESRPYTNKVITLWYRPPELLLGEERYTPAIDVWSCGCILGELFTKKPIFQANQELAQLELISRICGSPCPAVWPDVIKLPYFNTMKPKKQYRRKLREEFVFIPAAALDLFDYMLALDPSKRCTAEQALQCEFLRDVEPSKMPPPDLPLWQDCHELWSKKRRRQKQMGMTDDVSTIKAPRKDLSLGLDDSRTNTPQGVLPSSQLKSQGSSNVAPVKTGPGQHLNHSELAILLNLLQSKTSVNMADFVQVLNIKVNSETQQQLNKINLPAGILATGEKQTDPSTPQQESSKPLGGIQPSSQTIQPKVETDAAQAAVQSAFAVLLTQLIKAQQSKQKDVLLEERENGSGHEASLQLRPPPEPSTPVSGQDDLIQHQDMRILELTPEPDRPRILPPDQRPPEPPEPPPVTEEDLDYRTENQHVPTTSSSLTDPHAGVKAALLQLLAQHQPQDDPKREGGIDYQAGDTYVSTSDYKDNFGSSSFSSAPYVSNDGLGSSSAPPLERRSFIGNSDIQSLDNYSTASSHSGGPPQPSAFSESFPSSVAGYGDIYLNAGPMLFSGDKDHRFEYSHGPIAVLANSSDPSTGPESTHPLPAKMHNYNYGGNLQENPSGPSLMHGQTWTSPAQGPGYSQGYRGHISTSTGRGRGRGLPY
inactive: bafetinib 0.092 | [1] -0.018 | nilotinib -0.024 | [2] -0.149 | dasatinib -0.089 | [3] -0.108 | [4] -0.028 | [5] -0.098 | tipifarnib 0.069 | mubritinib 0.023 | [6] -0.032 | [7] -0.007 | [8] -0.063 | [9] 0.042 | entinostat 0 | vorinostat 0.018 | citarinostat 0.013 | silmitasertib -0.018 | [10] 0.035 | [11] -0.196

CLASP2 isoform 3 (UniProt O75122)
active: [2] -0.279
inactive: bafetinib 0.016 | [1] 0.058 | nilotinib -0.067 | dasatinib -0.175 | [3] -0.188 | [4] 0.013 | [5] 0.012 | tipifarnib -0.089 | mubritinib 0.022 | [6] 0.018 | [7] -0.018 | [8] -0.147 | [9] -0.036 | entinostat 0.02 | vorinostat 0.069 | citarinostat 0.09 | silmitasertib -0.033 | [10] -0.153 | [11] -0.055

CAVIN1 (UniProt Q6NZI2)
Sequence of UniProt Q6NZI2 (Q6NZI2 whole entry, looked up): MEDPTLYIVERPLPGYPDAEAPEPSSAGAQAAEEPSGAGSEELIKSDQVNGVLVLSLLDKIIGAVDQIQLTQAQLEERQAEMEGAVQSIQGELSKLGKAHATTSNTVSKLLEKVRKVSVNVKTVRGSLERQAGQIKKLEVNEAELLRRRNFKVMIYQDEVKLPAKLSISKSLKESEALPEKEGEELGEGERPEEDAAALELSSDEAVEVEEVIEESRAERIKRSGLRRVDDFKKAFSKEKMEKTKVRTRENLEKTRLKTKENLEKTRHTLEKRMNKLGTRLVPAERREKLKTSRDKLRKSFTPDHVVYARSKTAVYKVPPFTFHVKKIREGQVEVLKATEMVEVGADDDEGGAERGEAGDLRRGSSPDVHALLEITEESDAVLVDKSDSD
inactive: bafetinib 0.114 | [1] 0.004 | nilotinib -0.047 | [2] 0.104 | dasatinib -0.001 | [3] -0.11 | [4] -0.157 | [5] -0.204 | tipifarnib 0.125 | mubritinib -0.067 | [6] 0.034 | [7] -0.07 | [8] 0.046 | [9] 0.074 | entinostat 0.008 | vorinostat 0.004 | citarinostat -0.004 | silmitasertib 0.041 | [10] 0.108 | [11] -0.087

CBX5 (UniProt P45973)
Sequence of UniProt P45973 (P45973 whole entry, looked up): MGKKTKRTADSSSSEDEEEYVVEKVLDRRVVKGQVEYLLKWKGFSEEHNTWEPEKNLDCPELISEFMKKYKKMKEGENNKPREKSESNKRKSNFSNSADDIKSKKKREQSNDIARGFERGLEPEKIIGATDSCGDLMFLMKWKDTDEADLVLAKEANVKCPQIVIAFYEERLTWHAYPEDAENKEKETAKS
inactive: bafetinib -0.019 | [1] 0.01 | nilotinib 0.002 | [2] -0.138 | dasatinib -0.069 | [3] -0.064 | [4] -0.01 | [5] -0.02 | tipifarnib -0.048 | mubritinib 0.062 | [6] -0.066 | [7] -0.027 | [8] -0.025 | [9] -0.106 | entinostat 0.025 | vorinostat 0.113 | citarinostat 0.041 | silmitasertib -0.016 | [10] -0.073 | [11] -0.021

CD55 isoform 7 (UniProt P08174)
inactive: bafetinib 0.168 | [1] -0.06 | nilotinib 0.086 | [2] 0.027 | dasatinib 0.096 | [3] -0.026 | [4] -0.051 | [5] -0.012 | tipifarnib -0.027 | mubritinib -0.075 | [6] -0.048 | [7] 0.028 | [8] 0.128 | [9] 0.108 | entinostat 0.018 | vorinostat -0.044 | citarinostat 0.009 | silmitasertib -0.006 | [10] -0.043 | [11] -0.047

CETN2 (UniProt P41208)
Sequence of UniProt P41208 (P41208 whole entry, looked up): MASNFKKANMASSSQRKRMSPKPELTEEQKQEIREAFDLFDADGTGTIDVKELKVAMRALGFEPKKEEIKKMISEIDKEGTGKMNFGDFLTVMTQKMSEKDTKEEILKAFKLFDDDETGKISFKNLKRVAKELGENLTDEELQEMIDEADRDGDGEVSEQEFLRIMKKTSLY
inactive: bafetinib -0.029 | [1] -0.131 | nilotinib 0.071 | [2] -0.055 | dasatinib 0.081 | [3] -0.001 | [4] -0.013 | [5] 0.03 | tipifarnib 0.216 | mubritinib 0.036 | [6] -0.051 | [7] 0.024 | [8] 0.102 | [9] 0.076 | entinostat -0.033 | vorinostat -0.122 | citarinostat -0.1 | silmitasertib -0.028 | [10] -0.027 | [11] -0.091

CAMSAP1 isoform 3 (UniProt Q5T5Y3)
Sequence of UniProt Q5T5Y3 (Q5T5Y3 whole entry, looked up): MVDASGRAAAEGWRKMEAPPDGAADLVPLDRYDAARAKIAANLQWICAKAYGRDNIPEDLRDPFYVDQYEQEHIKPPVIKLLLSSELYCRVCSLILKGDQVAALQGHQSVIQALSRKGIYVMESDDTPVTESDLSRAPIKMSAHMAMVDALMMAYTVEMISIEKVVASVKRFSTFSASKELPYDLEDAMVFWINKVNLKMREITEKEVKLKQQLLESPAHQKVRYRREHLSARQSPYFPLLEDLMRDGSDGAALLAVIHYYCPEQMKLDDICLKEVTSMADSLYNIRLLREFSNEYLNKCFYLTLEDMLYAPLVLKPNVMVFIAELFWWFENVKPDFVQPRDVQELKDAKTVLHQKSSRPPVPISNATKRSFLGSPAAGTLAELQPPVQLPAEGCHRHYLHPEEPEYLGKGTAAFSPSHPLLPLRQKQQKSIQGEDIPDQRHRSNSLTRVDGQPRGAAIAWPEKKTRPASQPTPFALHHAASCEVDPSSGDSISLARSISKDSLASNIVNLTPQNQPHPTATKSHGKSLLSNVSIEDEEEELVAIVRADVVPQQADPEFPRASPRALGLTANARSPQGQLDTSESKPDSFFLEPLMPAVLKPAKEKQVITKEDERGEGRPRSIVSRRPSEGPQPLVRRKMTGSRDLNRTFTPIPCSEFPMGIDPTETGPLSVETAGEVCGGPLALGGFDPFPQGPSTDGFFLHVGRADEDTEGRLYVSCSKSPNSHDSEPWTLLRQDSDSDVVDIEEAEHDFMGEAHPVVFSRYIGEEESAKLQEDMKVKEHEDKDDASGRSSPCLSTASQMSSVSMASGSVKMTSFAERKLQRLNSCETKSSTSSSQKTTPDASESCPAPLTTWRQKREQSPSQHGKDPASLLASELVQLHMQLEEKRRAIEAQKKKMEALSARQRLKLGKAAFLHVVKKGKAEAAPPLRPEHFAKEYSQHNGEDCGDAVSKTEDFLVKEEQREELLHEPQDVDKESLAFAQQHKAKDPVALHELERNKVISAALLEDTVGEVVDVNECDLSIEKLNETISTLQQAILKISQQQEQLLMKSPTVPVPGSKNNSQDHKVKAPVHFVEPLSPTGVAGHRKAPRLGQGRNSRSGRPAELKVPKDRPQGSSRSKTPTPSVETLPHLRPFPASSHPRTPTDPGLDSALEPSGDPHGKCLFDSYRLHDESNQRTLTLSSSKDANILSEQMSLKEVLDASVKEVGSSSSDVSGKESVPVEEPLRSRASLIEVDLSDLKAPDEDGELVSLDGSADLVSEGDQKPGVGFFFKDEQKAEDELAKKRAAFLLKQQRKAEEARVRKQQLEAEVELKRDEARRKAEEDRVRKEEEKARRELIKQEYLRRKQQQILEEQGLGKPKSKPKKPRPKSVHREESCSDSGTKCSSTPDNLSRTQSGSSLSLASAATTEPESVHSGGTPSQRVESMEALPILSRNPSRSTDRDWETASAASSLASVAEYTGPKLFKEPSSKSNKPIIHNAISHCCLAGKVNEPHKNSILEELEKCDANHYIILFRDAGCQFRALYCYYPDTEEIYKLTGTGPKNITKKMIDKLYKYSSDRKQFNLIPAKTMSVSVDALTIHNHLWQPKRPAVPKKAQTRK
active: [9] -0.466
inactive: bafetinib -0.019 | [1] -0.05 | nilotinib 0.043 | [2] -0.061 | dasatinib -0.144 | [3] -0.055 | [4] 0.091 | [5] -0.021 | tipifarnib -0.132 | mubritinib -0.005 | [6] 0.124 | [7] -0.048 | [8] -0.172 | entinostat -0.29 | vorinostat -0.078 | citarinostat 0.045 | silmitasertib 0.064 | [10] -0.028 | [11] -0.013
